# Results published in PubChem BioAssay (NCATS).
# Results filed as inconclusive are left out. Entries that show only a call come without a potency. Calls of active or inactive are those of the source. The call rests on the fitted dose curve; in most records, active means well fitted inhibition curve with a large enough effect; inconclusive means small, poorly fitted or top-dose-only effect; inactive means flat fitted curve, though single readings scatter.
# Target: Calcium and integrin-binding protein 1 (Homo sapiens) (UniProt Q99828)
# Sequence (Q99828 whole entry, looked up): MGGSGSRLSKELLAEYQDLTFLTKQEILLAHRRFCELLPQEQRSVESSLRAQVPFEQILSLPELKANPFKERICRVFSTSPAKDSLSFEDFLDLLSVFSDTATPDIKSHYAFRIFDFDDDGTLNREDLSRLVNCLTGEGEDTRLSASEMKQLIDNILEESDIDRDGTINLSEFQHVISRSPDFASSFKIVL
# Assay: Primary qHTS for Identification of Calcium Integrin Binding Protein 1 (CIB1) Competitor (AID 1508620)
# Settings: CIB1-GST / FITC-alphaIIb peptide fluorescence polarization; series mostly up to 57.7 µM
# Outline: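 Fluorescence polarization competition: GST-tagged CIB1 (1 uM final) preincubated with compound 15 min at room temperature, then FITC-labelled alphaIIb peptide (100 nM final) added. After 15 min at room temperature, polarization read at Ex 480/Em 540.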
# Potency means the concentration at half of the fitted maximal effect.
row,Compound,Potency
1,Cc1ccccc1-n1c(Cn2nc(-c3cccc(O)c3)c3c(N)ncnc32)nc2cccc(C)c2c1=O,inactive
2,O=C(Nc1cccc2c(=O)cc(-c3nn[nH]n3)oc12)c1ccc(OCCCCc2ccccc2)cc1,inactive
3,C[C@]12CCC3=C4CCC(=O)C=C4CC[C@@H]3[C@H]1CC[C@@]2(O)CC#N,inactive
4,C[C@H]1O[C@@H](n2cc(F)c(=O)[nH]c2=O)[C@H](O)[C@H]1O,inactive
5,C[C@@H]1C[C@H]2[C@@H]3CCC4=CC(=O)C=C[C@]4(C)[C@@]3(F)[C@@H](O)C[C@]2(C)[C@@]1(O)C(=O)CO,inactive
6,COC(=O)[C@H](c1ccccc1Cl)N1CCc2sccc2C1,inactive
7,N#CC(=C1Nc2ccccc2S1)c1ccnc(OCc2ccc(CN3CCOCC3)cc2)n1,inactive
8,COc1cc2c(cc1Cc1cccc(Cl)c1F)c(=O)c(C(=O)O)cn2[C@H](CO)C(C)C,inactive
9,Cc1cnc(Nc2cccc(CN3CCOCC3)c2)nc1Nc1cccc(S(=O)(=O)NC(C)(C)C)c1,inactive
10,Cc1cccc(Nc2nc(N[C@@H]3CCCC[C@H]3N)ncc2C(N)=O)c1,inactive
11,C[C@H]1[C@H](O)O[C@@H]2O[C@@]3(C)CC[C@@H]4[C@H](C)CC[C@@H]1[C@@]24OO3,inactive
12,CCCCn1c(=O)n(Cc2ccccc2F)c(=O)c2[nH]c(Cc3ccc(NC(C)=O)cc3)nc21,inactive
13,CCOC(=O)N1CCN([N+]([O-])=NOc2cc(ON=[N+]([O-])N3CCN(C(=O)OCC)CC3)c([N+](=O)[O-])cc2[N+](=O)[O-])CC1,inactive
14,Cc1cnc(-c2cc(N3CCN(C(=O)CCS(C)(=O)=O)CC3)ncc2Cl)c(C)c1,inactive
15,CO[C@@H]1C(N(C)C(=O)c2ccccc2)C[C@H]2O[C@]1(C)n1c3ccccc3c3c4c(c5c6ccccc6n2c5c31)C(=O)NC4=O (stereo partly drawn),19.2 µM (active)
16,FC(F)(F)c1ccc(C=Cc2nc(COc3ccc(CCCCn4ccnn4)cc3)co2)cc1,inactive
17,CC(C)C[C@@H](C(=O)N[C@H](C(=O)OC1CCCC1)c1ccccc1)[C@H](O)C(=O)NO,inactive
18,CC(=O)N1CCN(c2ccc(OCc3nn(C)c(C)c3-c3cccc4c(CCCOc5cc(C)c(Cl)c(C)c5)c(C(=O)O)n(Cc5cccnc5)c34)cc2)CC1,inactive
19,O=C(CCCN1CCN(c2ccc(F)cc2)CC1)NC1c2ccccc2CSc2ccccc21 (stereo not drawn),inactive
20,Cc1cc2c(cc1C1(c3ccc(C(=O)O)cn3)CC1)C(C)(C)CCC2(C)C,inactive
21,NC(=O)c1ncn([C@@H]2O[C@H](CO)[C@@H](O)[C@@H]2O)n1,inactive
22,CN(C)CCN(Cc1ccc(Cl)cc1)c1ccccn1,inactive
23,N=C1SC(=Cc2ccc(-c3ccc4c(c3)C(=O)NC4=O)o2)C(=O)N1c1ccc(Br)cc1,inactive
